DT40 TDP1 no CPT: qHTS for Inhibitors of human tyrosyl-DNA phosphodiesterase 1 (TDP1): qHTS in cells in absence of CPT; DT40 Tdp1-/- hTDP1 cells, no CPT, ATP luminescence, 48 h; Potency, µM (highest dose often 46.2 µM), for inactives: at the top dose activity change, negative = growth inhibition, hits mostly inhibitors; actives 15% (n = 420,000); AID 686978, 2013; further: potency means the concentration at half of the fitted maximal effect; nearly all actives have a fitted effect of over 55% in size
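Readout: luminescence from CellTiter-Glo after 30 min in the dark at RT. Cells: DT40 Tdp1-/- with stable hTDP1, 400/well. Exposure: compounds alone, ≥48 hr, 37 °C.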
12-LOX inh: blocks human arachidonate 12S-lipoxygenase; P18054; purified 12hLO, xylenol orange hydroperoxide absorbance; Potency, µM (doses to about 108 µM), for inactives: top-dose activity change, negative = inhibition, actives largely listed as inhibitors; actives 1.1% (n = 580,000); further: potency means the concentration at half of the fitted maximal effect
Target sequence (P18054 whole entry, looked up): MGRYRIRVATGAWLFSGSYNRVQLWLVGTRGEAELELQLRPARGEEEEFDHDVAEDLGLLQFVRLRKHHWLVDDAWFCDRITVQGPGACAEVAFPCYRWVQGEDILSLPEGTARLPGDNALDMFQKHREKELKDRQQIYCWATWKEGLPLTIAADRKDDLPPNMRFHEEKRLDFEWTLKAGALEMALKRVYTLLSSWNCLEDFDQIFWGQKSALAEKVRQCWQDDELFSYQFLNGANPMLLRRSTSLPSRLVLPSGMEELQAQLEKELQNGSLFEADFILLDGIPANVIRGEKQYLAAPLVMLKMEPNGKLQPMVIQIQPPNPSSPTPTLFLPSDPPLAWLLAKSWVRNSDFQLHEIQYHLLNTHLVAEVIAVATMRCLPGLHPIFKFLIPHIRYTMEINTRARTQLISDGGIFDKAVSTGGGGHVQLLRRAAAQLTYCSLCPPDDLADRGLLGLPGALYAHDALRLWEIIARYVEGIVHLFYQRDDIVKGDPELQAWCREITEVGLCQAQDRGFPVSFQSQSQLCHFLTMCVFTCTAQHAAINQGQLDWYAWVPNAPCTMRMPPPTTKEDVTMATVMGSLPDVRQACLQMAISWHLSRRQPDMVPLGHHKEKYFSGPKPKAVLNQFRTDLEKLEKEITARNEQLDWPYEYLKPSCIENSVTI
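Hydroperoxide product was detected by ferrous iron/xylenol orange as the 573 to 405 nm absorbance ratio. Arachidonic acid at 40 uM (final) was turned over for 30 min at room temperature by 150 nM human 12hLO, pH 7.0 Hepes buffer, after 15 min compound preincubation.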
HT1080 IDH1KD tx: HT-1080 IDH1 knockdown cell toxicity (counter line) | HT-1080 IDH1 knockdown viability, ATP luminescence, 48 h | actives 2% (n = 360,000) | Potency, µM (doses to about 46.1 µM), for the others: at the top dose activity, negative = toxicity, usual class: cytotoxic;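 further: potency means the concentration at half of the fitted maximal effect; 0% = DMSO wells and -100% = cell-free medium wells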
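After a 2 h attachment period, IDH1KD HT-1080 cells took pin-transferred compound for 48 h at 37 °C; ATP-based luminescence after 10 min room-temperature reagent incubation reported viability.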
IL-1B inflam inh: inflammasome signaling inhibition, IL-1 beta readout | THP-1 LPS/ATP IL-1B secretion, AlphaLISA, 16 h; stronger effect = lower value | activity change, % at 57.5 µM | actives 4.7% (n = 360,000); in the data active means activity change below about -50%; inconclusive means mostly about -30% to -49%
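THP-1 cells pretreated 1 hr with compounds (up to 57.5 uM final), then stimulated with LPS (250 ng/mL final) plus ATP (1.25 mM final); secreted IL-1B measured by AlphaLISA after 16 hr, decreased signal indicating inhibition.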
HT1080-NT tox: kills 2HG-producing HT-1080-NT fibrosarcoma cells. HT-1080-NT fibrosarcoma viability, CellTiter-Glo ATP luminescence, 48 h. Potency, µM (doses to about 46.1 µM), without a hit: at the highest dose activity, negative = less viability, actives largely listed as cytotoxic. actives 1.6% (n = 360,000);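 further: NT is the 2HG producing partner of a matched IDH1 knockdown line; potency means the concentration at half of the fitted maximal effect; 0% = DMSO-treated cells and -100% = media-only wells without cells; nearly all actives have a fitted effect of over 55% in size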
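750 cells/well, RPMI + 5% FBS; 2 h settle, compound pin-transfer, 48 h at 37 degrees C. CellTiter-Glo 10 min RT, luminescence. Normalized to DMSO and media-only wells.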
DT40 TDP1 CPT: growth inhibition of DT40 Tdp1-/-;hTDP1 cells with camptothecin (screen for TDP1 inhibitors); actives 12% (n = 420,000); chicken DT40 Tdp1-/-;hTDP1 cells + 20 nM CPT, ATP luminescence, 48 h; Potency, µM (titrated, usually from 46.2 µM), for the others: top-dose activity change, negative = growth inhibition, usual class: inhibitors; further: potency means the concentration at half of the fitted maximal effect; nearly all actives have a fitted effect of over 55% in size
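Chicken DT40 Tdp1-/- cells stably complemented with human TDP1 were seeded at 400 cells/well in medium containing 20 nM camptothecin, exposed to pin-transferred compounds, and grown at 37 °C for at least 48 hr. Viability was read as ATP luminescence.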
* = called active by the depositor; [ ] = another dose, or the depositor's remark. Only a selection was taken, and hits are over-represented in it overall. Unless noted, the call rests on the fitted dose curve; in most records, active means well fitted curve in the direction sought with a large enough effect; inconclusive means small, poorly fitted or top-dose-only effect, or another doubt; inactive means no such curve, though single readings can be large; an effect the other way counts as inactive or inconclusive. Unless noted, on the % scale 0 is the no-effect control and ±100 the full control effect.

CC(C)NC(=O)N1CCC2(CC1)CN(C(=O)Cc1cccc(O)c1)Cc1ccccc1O2 was read as 12-LOX inh 1%[6.33 µM].
For COc1ccc(CN2C[C@@H](C(N)=O)[C@H](c3nc(C)no3)C2)c(Cl)c1OC the results were 12-LOX inh 70%.
For CCOc1ccc(CCNC(=O)C(CC(C)C)N2Cc3ccccc3C2=O)cc1OCC (stereo unspecified) the results were DT40 TDP1 no CPT 9.2µM*, 12-LOX inh 3% and DT40 TDP1 CPT 10µM*.
For O=C(NC1CCCC1)c1ccc(CS(=O)(=O)Cc2ccccc2Cl)o1 the results were DT40 TDP1 no CPT -21%, 12-LOX inh 3%, HT1080 IDH1KD tx -5%, IL-1B inflam inh -3, HT1080-NT tox -1% and DT40 TDP1 CPT inconclusive.
COc1ccc(CN(C)Cc2c(O)ccc3cc(Br)ccc23)cc1OC was read as DT40 TDP1 no CPT inconclusive, 12-LOX inh 28µM*, HT1080 IDH1KD tx -10%, IL-1B inflam inh -25, HT1080-NT tox -21% and DT40 TDP1 CPT -28%.
For CCOc1ccc(CCN2C(=S)N([C@@H](Cc3ccc(O)cc3)CN3CCC[C@@H]3CN3C(=S)NC[C@@H]3Cc3ccccc3)C[C@@H]2CC(C)C)cc1 the results were DT40 TDP1 no CPT 9.2µM*, 12-LOX inh inconclusive, HT1080 IDH1KD tx -5%, IL-1B inflam inh -17, HT1080-NT tox -13% and DT40 TDP1 CPT 10µM*.
`O=C(NCCN1CCC(n2c(=O)[nH]c3ccccc32)CC1)c1ccc(F)c(F)c1` gave DT40 TDP1 no CPT -35%, 12-LOX inh inconclusive, HT1080 IDH1KD tx 1%, HT1080-NT tox -22% and DT40 TDP1 CPT 0.33µM*.
Screening COc1ccc(NC(=O)c2oc3ccc(S(=O)(=O)N4CCC5(CC4)OCCO5)cc3c2C)cc1Cl returned DT40 TDP1 no CPT 9.2µM*, 12-LOX inh -17% and DT40 TDP1 CPT 8.2µM*.
`COc1cccc2cc(C(=O)NCc3ccc(Cl)cc3)c(=N)oc12` gave DT40 TDP1 no CPT inconclusive, 12-LOX inh 0%, HT1080 IDH1KD tx 13%, IL-1B inflam inh -91*, HT1080-NT tox 13% and DT40 TDP1 CPT 23µM*.
Cc1ccc(NC(=O)Cn2c(=O)n(Cc3ccc4c(c3)OCO4)c(=O)c3ccc(C(=O)NC4CCCCC4)cc32)c(C)c1 was read as DT40 TDP1 no CPT inconclusive, 12-LOX inh -10% and DT40 TDP1 CPT 2.1µM*.
For O=C(C1CCCCC1)N1CCC2(CC1)CC(N(Cc1ccc(F)cc1)C1CC1)CCO2 (stereo unspecified) the results were 12-LOX inh 32%.
Cc1ccc(C(=O)N(Cc2nc(-c3ccc(C)cc3)no2)C(C)C)cc1 was read as DT40 TDP1 no CPT 16µM*, 12-LOX inh inconclusive, HT1080 IDH1KD tx -19%, IL-1B inflam inh 33, HT1080-NT tox -28% and DT40 TDP1 CPT inconclusive.
`O=C(c1ccc(F)cc1)N1CCn2c(nn(-c3cccc(Cl)c3)c2=O)C1` gave 12-LOX inh 3%[6.33 µM].
Screening Cc1ccc(NC(=O)C2CCN(c3cnc4ccccc4n3)CC2)c(C)c1 returned 12-LOX inh -12%.
CCCNC(=O)c1oc2ccc3c(c2c1C)C(O)CC(C)(C)O3 (stereo unspecified) was read as DT40 TDP1 no CPT 6%, 12-LOX inh 6%, HT1080 IDH1KD tx 7%, IL-1B inflam inh -11, HT1080-NT tox 7% and DT40 TDP1 CPT -17%.
COc1ccc2c(=O)c3c(=O)n(-c4ccccc4)c(-c4ccc(C)cc4)nc3oc2c1 was read as DT40 TDP1 no CPT 18µM*, 12-LOX inh 19%, HT1080 IDH1KD tx 16%, IL-1B inflam inh 60, HT1080-NT tox 2% and DT40 TDP1 CPT -24%.
`CCCCc1c(-c2ccccc2OC)ncn1Cc1ccccc1` gave 12-LOX inh -29%.
CN(C)[C@H]1CCN(Cc2cccc(C(=O)O)c2)C[C@H]1CCC(=O)O was read as 12-LOX inh 10%.
CN(C)CC(CCC(CN(C)C)C(=O)c1ccccc1)C(=O)c1ccccc1 (stereo unspecified) was read as DT40 TDP1 no CPT 1.6µM*, HT1080 IDH1KD tx 5.8µM*, IL-1B inflam inh -100*, HT1080-NT tox 3.3µM* and DT40 TDP1 CPT 1.5µM*.
For c1ccc(CN2CCC3(CCCc4ccccc43)CC2)cc1 the results were DT40 TDP1 no CPT 16µM*, 12-LOX inh -2%, HT1080 IDH1KD tx 16µM*, IL-1B inflam inh 3, HT1080-NT tox inconclusive and DT40 TDP1 CPT inconclusive.
Screening Cc1ccc(OCC(O)CN2CCN(c3ccc(C(F)(F)F)cn3)CC2)cc1 (stereo unspecified) returned 12-LOX inh -1%.
C=CCn1c(=N)n(CC(O)COc2ccccc2OC)c2ccccc21 (stereo unspecified) was read as DT40 TDP1 no CPT inconclusive, 12-LOX inh 6%, HT1080 IDH1KD tx -19%, IL-1B inflam inh inconclusive, HT1080-NT tox -23% and DT40 TDP1 CPT inconclusive.
`CN(C)c1ccc(NC(=S)Nc2ccc3c(c2)c(=O)n(C)n3-c2ccc(C(C)(C)C)cc2)cc1` gave DT40 TDP1 no CPT 12µM*, 12-LOX inh inconclusive, HT1080 IDH1KD tx 18µM*, IL-1B inflam inh 5, HT1080-NT tox inconclusive and DT40 TDP1 CPT 21µM*.
For C[C@H](CO)N1C[C@H](C)[C@@H](CN(C)Cc2ccc(-c3ccccc3)cc2)Oc2ncc(C#C[C@@H](C)O)cc2C1=O the results were DT40 TDP1 no CPT inconclusive, 12-LOX inh 17%, HT1080 IDH1KD tx -23%, IL-1B inflam inh -21, HT1080-NT tox -23% and DT40 TDP1 CPT inconclusive.

Assay outcomes as filed in PubChem.
